Source: PubChem (Broad Institute)
Shown are actives, neighbours in structure and some others; about 6.7% of the full set was active somewhere.
Pf Dd2 growth – P. falciparum Dd2 growth inhibition. SYBR Green, 72 h; active compounds read low. activity change, % at 10 µM. actives 2.3% (n = 94,000); in the data active = activity change below about -80%; inconclusive = no clear call, values can overlap the other calls
C diff growth – C. difficile growth inhibition. Clostridium difficile clinical isolate growth, OD600, 24 h; active compounds read low. growth activity, negative = inhibition, % at 16 µg/mL (by protocol). actives 0.25% (n = 86,000);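 active = mean growth activity at or below -80% and every replicate also at or below -80%; inconclusive = mean at or below -80% but some replicate above -80%; inactive = mean growth activity above -80%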
T cruzi growth-1 – inhibitors of T. cruzi proliferation; inhibition, % at 8.34 µM; T. cruzi beta-gal in NIH3T3, GalScreen luminescence, 90 h; actives 5.9% (n = 77,000);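 active = mean inhibition above about 93%, with at least 55% of replicates each passing it, limit read from the data, passing the limit was not always enough; inconclusive = only one of those two conditions holds; inactive = neither condition holds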
T cruzi growth-2 – Trypanosoma cruzi proliferation inhibition. shares compounds with T cruzi growth-1. T. cruzi beta-gal in NIH3T3, GalScreen luminescence, 90 h. inhibition, % at 8.35 µM. actives 72% (n = 5,600);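 active = mean replicate inhibition above about 95% and at least 55% of replicates individually reaching it, limit read from the data; inconclusive = only one of the two criteria is met; inactive = neither criterion is met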
T cruzi growth-3 – Trypanosoma cruzi proliferation inhibition | T. cruzi beta-gal in NIH3T3, GalScreen luminescence, 90 h | inhibition, % at 2.09 µM | actives 21% (n = 5,600) | shares compounds with T cruzi growth-1;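 active = mean inhibition above about 95%, with at least 55% of replicates also reaching it, limit read from the data; inconclusive = meets just one of the two conditions; inactive = meets neither condition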
NIH3T3 tox – kills mouse NIH/3T3 fibroblasts. actives 14% (n = 5,600). shares compounds with T cruzi growth-1. cytotoxicity (signal decrease), % at 8.35 µM. AID 651742. NIH/3T3 viability, CellTiter-Glo ATP luminescence, 90 h;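 active = mean signal decrease across replicates above about 35% based on untreated-well scatter, with enough replicates individually passing, limit read from the data; inconclusive = no rule stated though some were filed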
3T3 cytotox 2 – kills mouse NIH/3T3 fibroblasts. shares compounds with T cruzi growth-1. NIH/3T3 viability, CellTiter-Glo ATP luminescence, 90 h. inhibition, % at 24.9 µM. actives 56% (n = 5,600). AID 651744;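 active = mean loss of cell viability signal at or above a set limit, and enough replicates individually reaching it; inconclusive = meets only the mean limit or only the replicate share; inactive = meets neither condition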
A number is an active result; – = inactive; ? = inconclusive; · = not tested or not shown.

SMILES	Pf Dd2 growth	C diff growth	T cruzi growth-1	T cruzi growth-2	T cruzi growth-3	NIH3T3 tox	3T3 cytotox 2
CN1c2ccc(-c3ccc(C#N)cc3)cc2[C@@H]2[C@@H](CCN2C(=O)CC2CC2)[C@@H]1CO	–	–	?	100.1	?	46.8	79.8
CCCNC(=O)N1CC2(CCN(CC3CCCCC3)CC2)c2c([nH]c3cc(OC)ccc23)[C@H]1CO	–	–	·	·	·	·	·
CN1CCCCN2[C@@H](CO)[C@@H](c3ccc(/C=C/c4ccccc4)cc3)[C@@H]2C1	–	–	–	·	·	·	·
COc1ccc(NC(=O)Nc2ccc3c(c2)C(=O)N([C@H](C)CO)C[C@H](C)[C@@H](CN(C)C(=O)Nc2cccc4ccccc24)OCCCC[C@H](C)O3)cc1	–	–	–	·	·	·	·
C[C@@H]1CN([C@@H](C)CO)C(=O)c2cc(/C=C/c3ccccc3)cnc2O[C@H]1CN(C)C(=O)Cc1ccccn1	–	–	100.9	102.8	99.0	–	45.6
COc1ccc2c3c([nH]c2c1)[C@@H](CO)NCC31CN(Cc2ccccc2F)C1	–	–	·	·	·	·	·
CN(C)C(=O)c1cccc(-c2ccc3c(c2)[C@@H]2[C@@H](CCN2S(=O)(=O)c2cn(C)cn2)[C@H](CO)N3)c1	–	–	?	96.2	–	–	–
Cc1ccc(S(=O)(=O)Nc2ccc3c(c2)C(=O)N([C@@H](C)CO)C[C@@H](C)[C@@H](CN(C)C(=O)CCCN(C)C)OCCCC[C@H](C)O3)cc1	–	·	–	·	·	·	·
O=C(Nc1ccccc1)N1CCCCN2[C@H](C1)[C@@H](c1ccc(C#Cc3cccnc3)cc1)[C@@H]2CO	–	–	–	·	·	·	·
Cc1ccc(S(=O)(=O)N[C@@H]2C=C[C@@H](CC(=O)NC3CCCCC3)O[C@H]2CO)cc1	–	–	–	·	·	·	·
C[C@H]1CN([C@@H](C)CO)C(=O)c2cc(-c3cccnc3)cnc2O[C@H]1CN(C)C(=O)Nc1ccc2c(c1)OCO2	–	–	–	·	·	·	·
Cc1ccc(S(=O)(=O)Nc2ccc3c(c2)C(=O)N([C@@H](C)CO)C[C@H](C)[C@H](CN(C)S(=O)(=O)c2ccccc2)OCCCC[C@H](C)O3)cc1	–	–	111	106	–	–	–
COCCNC(=O)[C@H]1[C@H](CO)[C@H]2Cn3c(cccc3=O)[C@@H]1N2Cc1cccc(Cl)c1	·	–	–	·	·	·	·
COc1ccc2c3c(n(C)c2c1)[C@H](CO)NCC31CCN(S(=O)(=O)c2cccc(C)c2)CC1	–	–	·	·	·	·	·
CC(C)C(=O)Nc1ccc2c(c1)C(=O)N(C)[C@H]1CC[C@H](CC(=O)NCc3ccccc3)O[C@@H]1CO2	–	–	103	98	–	–	–
C[C@@H]1CCCCO[C@H](CN(C)Cc2ccc(Cl)c(Cl)c2)[C@@H](C)CN([C@@H](C)CO)C(=O)c2cc(NC(=O)CCC(F)(F)F)ccc2O1	-95	–	98	?	114	–	106
C[C@@H]1CN([C@@H](C)CO)C(=O)c2cc(NC(=O)c3ccccc3)ccc2O[C@@H](C)CCCCO[C@@H]1CN(C)CC1CCCCC1	–	–	–	·	·	·	·
O=C(N[C@@H]1CC[C@@H](CCn2cc(C3(O)CCCC3)nn2)O[C@H]1CO)C1CC1	–	–	·	·	·	·	·
C/C=C/c1ccc([C@@H]2[C@H](C#N)N(c3nc(CC)cs3)[C@H]2CO)cc1	–	–	104	105	–	–	27
COc1ccc(S(=O)(=O)N(C)C[C@H]2Oc3ccc(NC(=O)Cn4cnnn4)cc3CC(=O)N([C@H](C)CO)C[C@H]2C)cc1	–	–	–	·	·	·	·
O=C(C[C@@H]1C[C@H]2c3cc(NC(=O)Nc4ccccc4F)ccc3O[C@H]2[C@H](CO)O1)NCc1ccccn1	–	–	·	·	·	·	·
C[C@@H]1CN([C@H](C)CO)C(=O)Cc2cc(NC(=O)NC3CCCCC3)ccc2O[C@H]1CN(C)Cc1ccccc1	–	–	–	·	·	·	·
O=S(=O)(c1ccccc1F)N1CCCCN2[C@H](C1)[C@H](c1ccc(-c3ccncc3)cc1)[C@@H]2CO	–	–	96.3	111.6	–	–	–
CCCC#Cc1ccc2c(c1)O[C@@H](CN(C)Cc1ccc3c(c1)OCO3)[C@H](C)CN([C@@H](C)CO)S2(=O)=O	·	–	?	98	108	51	104
C[C@H](CO)N1C[C@H](C)[C@@H](CN(C)C(=O)Nc2ccc(F)cc2)Oc2ccc(NS(=O)(=O)c3cn(C)cn3)cc2C1=O	–	·	–	·	·	·	·
SMILES	Pf Dd2 growth	C diff growth	T cruzi growth-1	T cruzi growth-2	T cruzi growth-3	NIH3T3 tox	3T3 cytotox 2
CC(C)CC#Cc1ccc2c(c1)O[C@H](CN(C)C(=O)Cc1ccccc1)[C@H](C)CN([C@@H](C)CO)S2(=O)=O	–	–	121.0	99.2	–	–	99.8
COc1cccc(S(=O)(=O)N2CCCCN3[C@H](CO)[C@@H](c4ccc(-c5ccccc5)cc4)[C@@H]3C2)c1	–	–	–	·	·	·	·
COc1ccc(S(=O)(=O)N(C)C[C@@H]2Oc3ccc(NC(=O)Nc4ccc(C(F)(F)F)cc4)cc3C(=O)N([C@@H](C)CO)C[C@@H]2C)cc1	–	–	?	102	–	?	46
C[C@H](CO)N1C[C@H](C)[C@@H](CN(C)C(=O)Nc2ccc(C(F)(F)F)cc2)OCCCC[C@H](C)Oc2ccc(NC(=O)CCC(F)(F)F)cc2C1=O	–	–	101	108	–	–	–
CC(C)NC(=O)N(C)C[C@@H]1Oc2ncc(-c3cncnc3)cc2C(=O)N([C@@H](C)CO)C[C@@H]1C	–	–	·	·	·	·	·
O=C(C1CCCC1)N1CCCCN2[C@H](CO)[C@H](c3ccc(-c4cccc(F)c4)cc3)[C@H]2C1	–	–	118	108	–	–	102
COCCNC(=O)C[C@@H]1CC[C@H](NS(=O)(=O)c2ccc(C)cc2)[C@H](CO)O1	–	–	·	·	·	·	·
C[C@H](CO)N1C[C@H](C)[C@H](CN(C)Cc2ccc(C(F)(F)F)cc2)Oc2c(NC(=O)Nc3ccccc3)cccc2C1=O	–	–	–	·	·	·	·
O=C(Nc1ccc2c(c1)[C@H]1C[C@@H](CC(=O)N3CCCCC3)O[C@H](CO)[C@H]1O2)C1CCOCC1	–	·	–	·	·	·	·
C[C@H](CO)N1C[C@H](C)[C@@H](CN(C)S(=O)(=O)c2cccs2)Oc2ccc(NC(=O)Nc3ccc(C(F)(F)F)cc3)cc2C1=O	–	–	–	·	·	·	·
O=S(=O)(N[C@@H]1CC[C@H](CCn2cc(-c3ccc(F)cc3)nn2)O[C@H]1CO)c1ccccc1F	–	–	–	·	·	·	·
O=C(NCC1CC1)[C@@H]1[C@@H](CO)[C@@H]2Cn3c(ccc(-c4ccncc4)c3=O)[C@H]1N2CC1CC1	–	–	–	·	·	·	·
O=C(C1CCCC1)N1CCCCN2[C@H](C1)[C@H](c1ccc(-c3cccc(F)c3)cc1)[C@@H]2CO	–	–	–	·	·	·	·
C[C@@H]1CCCCO[C@H](CN(C)CC2CCCCC2)[C@H](C)CN([C@@H](C)CO)C(=O)c2cc(NC(=O)Nc3ccc(C(F)(F)F)cc3)ccc2O1	-87.2	-102.7	?	96.9	109.6	120.7	104.4
